Compounds without any hit were thinned out: in the full panel of roughly 83,000, 20% have a hit.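 Method: cells in 96-well plates; compound added at one concentration; 48 h incubation; percent growth measured; values under 10 scored active.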 A number with no mark means an inactive call. Active and inactive are the calls of the source.

What all share (assay): NCI-60 one-dose screen, 48 h (100 = growth as untreated, 0 = no growth, -100 = all killed)
Assay [1] concerns SR leukemia. Particulars: 10 µM unless noted.
In assay [2] the test system is OVCAR-8 ovarian. The note with it: 10 µM unless noted.
Assay [3] concerns OVCAR-5 ovarian. The note with it: 10 µM unless noted.
The test system of assay [4] is OVCAR-4 ovarian. Particulars: 10 µM unless noted.
Assay [5] deals with IGROV1 ovarian. The note with it: 10 µM unless noted.
In assay [6] the test system is OVCAR-3 ovarian. The note with it: 10 µM unless noted.
Assay [7] concerns HS 578T breast. The note with it: 10 µM unless noted.
Assay [8] has as its system NCI/ADR-RES ovarian. Particulars: 10 µM unless noted.
The subject of assay [9] is SK-OV-3 ovarian. The note with it: 10 µM.
For assay [10], the system named is RPMI-8226 leukemia. Particulars: 10 µM.

For the molecule `O=C(N/N=C/c1ccc2c(c1)OCO2)c1cnn2c1NC(c1ccccc1)C2` (centres undefined), the growth in [1] is 31.6%; in assay [2] it was 66.8%; in assay [3] it was 78.1%; in assay [4], 48.9%; in assay [5], 51.5%; in assay [6], 25.2%. Also, the growth is 32.5% in [7] and 55.6% in assay [8].
For the molecule `O=c1c2c(=NCCN3CCCC3)cc3c(=O)n(CCCN4CCOCC4)c(=O)c4ccc(c(O)n1CCCN1CCOCC1)c2c4-3`, the growth was 13.5% in [1]; 11.9% in assay [2]; -10.9% (active) in assay [3]; -49.1% (active) in assay [4]; 2.41% (active) in [5]; -8.68% (active) in assay [6]. Moreover, the figures for the growth in assay [7] and in assay [8] were -13.9% (active) and -2.98% (active), respectively.
`COc1ccc(-c2[nH]ncc2Nc2cc(OC)c(OC)c(OC)c2)cc1`: the growth was 116% in assay [1]; 58.1% in [2]; 51.2% in assay [4]; 18.4% in [9]; 43% in assay [5]; 5.17% (active) in assay [6]. In addition, in assay [7], the growth is 49.8%.
Consider `CCOC(=O)n1cc(C2=C(c3cn(C)c4ccccc34)COC2=O)c2ccccc21`, for which the growth in [1] is 14%; in assay [2] it was 16.5%; in [3], 29.9%; in [4], 28.8%; in assay [5] it was 14.7%; in assay [6], -29.8% (active). Further, the growth in [7] was 9.62% (active); in assay [8], 2.15% (active).
`Cc1ccc2nc(NC(=O)CSC(=S)N3CCN(C)CC3)sc2c1`: the growth in assay [10] was 106%; in [2], 75.6%; in assay [3] it was 105%; in assay [4], 100%; in assay [9] it was 108%; in [5], 86.7%. For the same molecule, the growth in assay [6] was 120%; in assay [7] it was 114%; in assay [8], 89%.
`Cc1ccccc1-n1nnc(C(=O)Nc2ccc(-c3ccccc3)cn2)c1C`: the growth in assay [1] is 16% [50 µM]; in assay [2], 41.2% [50 µM]; in assay [3] it was 87.1% [50 µM]; in [4], 11.5% [50 µM]; in assay [5], 71% [50 µM]; in assay [6], 68.8% [50 µM]. Also, the growth in assay [7] was 90% [50 µM]; in assay [8], 33.3% [50 µM].
On to `NC1=NC(c2ccccc2OS(=O)(=O)c2ccc(Br)cc2)n2c(nc3ccccc32)N1` (centres undefined), for which the growth in [10] was 69.8%; in assay [2], 88.3%; in assay [3] it was 99%; in [4], 110%; in assay [9] it was 105%; in [5], 81.8%. Besides, the growth in [6] is 94.6%; in assay [7] it was 101%.
Regarding `COc1ccc(/C=C(\C#N)c2cc3ccccc3n2C)cc1`, the growth in assay [1] was 18.7%; in [2], 34.2%; in assay [3] it was 39.7%; in [4], 37.1%; in [5] it was 34.7%; in assay [7], 2.89% (active). Also, the growth in [8] was 8.82% (active).
In the case of `Fc1ccccc1Nc1ccc2nnc(-c3ccncc3)n2n1`, the growth was 95.4% in [10]; 103% in assay [2]; 97.3% in assay [3]; 107% in [4]; 107% in [9]; 105% in assay [5]. The results for the growth in assay [6], in assay [7] and in assay [8] were 108%, 105% and 99.2%, respectively.
As to `O=C1/C(=C/c2ccc(Cl)cc2)CN(Cc2cn(CCCNc3ccnc4cc(Cl)ccc34)nn2)C/C1=C\c1ccc(Cl)cc1`, the growth in assay [10] was -49.3% (active); in assay [2], -42.3% (active); in assay [3], -74.1% (active); in assay [4], -9.71% (active); in assay [9] it was -48.5% (active); in assay [5], -0.666% (active). The growth in assay [6] is -90.4% (active); in assay [7] it was 9.27% (active); in [8], 2.36% (active).
As for `COc1cc(-c2nc(SC(C)C)nc(Nc3ccccc3C)c2C#N)cc(OC)c1OC`, the growth was 110% in [1]; 103% in assay [2]; 99.1% in [3]; 110% in assay [4]; 104% in [5]; 121% in assay [6]. The growth is 104% in [7] and 109% in assay [8].
In the case of `NC(=O)c1cccc(-n2ccc3cc(NC(=O)Nc4ccc(Cl)c(Cl)c4)ccc32)n1`, the growth was 45.5% in [1]; 80.9% in assay [2]; 106% in assay [3]; 68.2% in assay [4]; 87.9% in [5]; 82.9% in assay [6]. For the same molecule, the growth in [7] was 58.5%; in assay [8], 91.8%.
`Cc1ccc(C(=O)Nc2ccccc2N)cc1`: the growth in [10] was 15%; in assay [2] it was 59.5%; in assay [3], 51.1%; in assay [4], 99.5%; in [9], 92.9%; in assay [5], 70.1%. Further, the growth in assay [6] is 90.8%; in [7], 71.4%; in [8], 44.2%.
Consider `COc1cc2cc(Oc3ccc(NC(=O)Nc4ccc(Cl)c(C(F)(F)F)c4)cc3)c(C)nc2cc1OCCN1CCCCC1`, for which the growth in assay [1] is -15.9% (active); in assay [2] it was -34.4% (active); in assay [3] it was 67.1%; in [4], -4.36% (active); in assay [5] it was -47.2% (active); in assay [6], -82.8% (active). For the same molecule, the growth was -44.5% (active) in assay [7] and 3.87% (active) in assay [8].
Regarding `O=c1oc2ccccc2cc1-c1csc(N=Nc2c(O)[nH]c3ccc(Cl)cc23)n1`, the growth was 102% in assay [1]; 96.3% in assay [2]; 96.2% in assay [3]; 107% in [5]; 107% in assay [6]; 105% in assay [7].
Consider `c1ccc2cc(Cn3c(-c4ccc5ccccc5c4)[n+](Cc4ccc5ccccc5c4)c4ccccc43)ccc2c1`, for which the growth in assay [1] was -27.8% (active); in assay [2], -62.9% (active); in assay [3], -12.2% (active); in [4], -17.2% (active); in [5], -74% (active); in assay [7], -58.9% (active). In assay [8], the growth is 31.2%.
`CCOC(=O)c1cnn(CC(O)c2ccc(F)cc2)c1NC(=O)Nc1ccccc1F` (centres undefined): the growth was 105% in assay [1]; 104% in assay [2]; 101% in [3]; 81.7% in assay [4]; 101% in assay [5]; 107% in assay [6]. Further, the growth is 97.3% in assay [7] and 101% in [8].
As for `Cn1c2ccc(Cl)cc2c2nn(C(=O)c3ccccc3)c(=O)nc21`, the growth is 106% in [10]; 101% in assay [2]; 99.5% in assay [3]; 114% in assay [4]; 114% in assay [9]; 110% in [5]. The growth is 111% in assay [6], 104% in [7] and 106% in assay [8].
`CC[Si](CC)(CC)OC1[C@@H](O[Si](CC)(CC)CC)[C@@H](CNC(=O)NC)O[C@H]1n1cnc2c(NC(=O)Nc3ccccc3)ncnc21` (some centres undefined): the growth in assay [10] is 3.35% (active); in [2] it was 92.7%; in [3], 93.6%; in [4] it was 94.4%; in [9] it was 98.2%; in assay [5], 73.6%. The growth in assay [6] is 66.6%; in [7], 69.9%; in [8], 91.8%.
In the case of `COc1ncnc2c1ncn2C/C(Br)=C(\Br)CCl`, the growth in assay [10] is -25.4% (active); in assay [2] it was 0.995% (active); in assay [3] it was 62.1%; in [4] it was -47.1% (active); in assay [9] it was 148%; in assay [5], 11.5%. Also, the figures for the growth in assay [6], in assay [7] and in assay [8] were -94.2% (active), 23.5% and -40.4% (active), respectively.
As to `COc1nc2c(cc1S(=O)(=O)c1ccccc1)CCc1c-2cnn1-c1ccccc1Cl`, the growth in [10] is 56.8%; in assay [2] it was 59.8%; in assay [3], 70.6%; in assay [4] it was 67.8%; in assay [9], 85.7%; in assay [5], 77.1%. In addition, the growth in assay [6] is 70.8%; in assay [7], 68.4%; in assay [8] it was 70.2%.
With `O=C1OCC2=C1C(c1ccc3c(c1)OCO3)CC(=O)N2c1cccc(Cl)c1` (centres undefined), the growth in [10] is 90.1%; in assay [2], 102%; in assay [3], 106%; in [4] it was 93.5%; in [9] it was 97.5%; in [5], 104%. Besides, the growth was 109% in assay [6], 94.5% in [7] and 98.9% in [8].
In the case of `CC1=CN2C(=NC3=C(CCCC/C3=C\c3ccccc3)C2c2ccccc2)S1` (centres undefined), the growth was 112% in [10]; 102% in assay [2]; 106% in assay [3]; 95.8% in assay [4]; 88.5% in assay [9]; 97.9% in [5]. Besides, the figures for the growth in assay [6], in [7] and in [8] were 110%, 92.8% and 100%, respectively.
Regarding `FC(F)(F)Oc1ccc2c(c1)C[C@H]1C[C@@H](c3ccoc3)N2O1`, the growth in assay [1] was 98.3%; in [2], 101%; in assay [3] it was 91.5%; in assay [9], 106%; in assay [5] it was 108%; in [6], 112%. Further, the growth in assay [8] is 98.3%.
On to `COc1cccc(C2CC(=O)Nc3cc4c(cc32)CCC4)c1OC` (centres undefined), for which the growth in assay [10] is 50.6%; in assay [2] it was 84.9%; in [3], 99.5%; in [4], 76.2%; in assay [9], 44.5%; in [5] it was 57%. Moreover, the values for the growth in [6], in assay [7] and in [8] were 46.1%, 67.7% and 42.1%, respectively.
On to `Cc1c(C(=O)Nc2nc(-c3ccccc3)cs2)nnn1-c1ccccc1Br`, for which the growth is 17% [50 µM] in assay [1]; 40.1% [50 µM] in [2]; 77.4% [50 µM] in assay [3]; 19.6% [50 µM] in assay [4]; 68.3% [50 µM] in assay [5]; 65.3% [50 µM] in assay [7]. Moreover, in assay [8], the growth was 38.1% [50 µM].
For `CC1=C(C/C=C(\C)CCC[C@H](C)CCC[C@H](C)CCCC(C)C)C(=O)c2ccccc2C1=O`, the growth in assay [1] was 94.9%; in assay [2], 100%; in assay [3], 105%; in [9], 103%; in assay [5] it was 111%; in [6], 119%. Besides, the growth in assay [7] was 105%; in [8], 111%.
Consider `O=C1C(OCCOc2ccccc2)=C(OCCOc2ccccc2)C(=O)c2ccccc21`, for which the growth in [10] was 78.8%; in [2], 86.8%; in [3], 124%; in [4], 44.8%; in assay [9], 57.9%; in assay [5], 62.7%. Also, the figures for the growth in assay [6], in assay [7] and in assay [8] were 78.2%, 60.3% and 68.8%, respectively.
